# Most compounds without a hit are left out; they make up all but 19% or so of the library.
# Giardia killer: Small Molecules that selectively kill Giardia lamblia: qHTS; Giardia lamblia trophozoite viability; activity change, % at 7.66 µM, hits read low; actives 0.15% (n = 340,000); AID 540267, 2011; in the data active = activity change below about -80%; inconclusive = between about -30% and that limit;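 note: parasites exposed to compound for two days anaerobically before the ATP read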
#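 Each well holds 100 Giardia trophozoites and compound. After two days (48 hrs) at 37 deg C in anaerobic conditions, ATP is quantified by luminescence.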
# TDP1 block: qHTS Assay for Inhibitors of Tyrosyl-DNA Phosphodiesterase (TDP1). Tyrosyl-DNA phosphodiesterase 1 (Homo sapiens), Q9NUW8. recombinant TDP1, AlphaScreen DNA substrate cleavage. actives 0.28% (n = 350,000). Potency, µM (series often up to 130 µM), for the others: at the highest dose activity change, negative = inhibition, usual class: inhibitors. AID 485290, 2010; note: potency is the fitted concentration of half-maximal effect; nearly all actives have a fitted effect of over 40% in size
# Target sequence (Q9NUW8 whole entry, looked up): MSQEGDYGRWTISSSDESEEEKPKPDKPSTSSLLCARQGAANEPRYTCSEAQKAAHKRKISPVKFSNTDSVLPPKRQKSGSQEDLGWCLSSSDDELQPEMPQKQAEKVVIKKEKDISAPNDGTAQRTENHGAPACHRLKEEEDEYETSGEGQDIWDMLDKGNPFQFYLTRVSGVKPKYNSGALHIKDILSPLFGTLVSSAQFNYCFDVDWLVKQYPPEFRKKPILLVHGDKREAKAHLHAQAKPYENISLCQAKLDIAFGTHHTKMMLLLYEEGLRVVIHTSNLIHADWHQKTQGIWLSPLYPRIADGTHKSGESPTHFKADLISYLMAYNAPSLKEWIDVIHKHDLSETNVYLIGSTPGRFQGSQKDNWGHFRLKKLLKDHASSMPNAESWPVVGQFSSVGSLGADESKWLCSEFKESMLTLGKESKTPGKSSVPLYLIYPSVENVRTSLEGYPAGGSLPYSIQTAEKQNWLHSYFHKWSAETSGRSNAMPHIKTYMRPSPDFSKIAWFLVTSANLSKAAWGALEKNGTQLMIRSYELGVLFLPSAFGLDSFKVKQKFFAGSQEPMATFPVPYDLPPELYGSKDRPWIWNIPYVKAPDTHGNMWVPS
#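 Recombinant E. coli-expressed Tdp1 (1 nM) preincubated with compound 15 min at RT, then 5'-biotin/3'-phosphotyrosine-FITC DNA substrate (15 nM) added for 5 min. AlphaScreen beads (10 ug/ml) added, 10 min RT; tyrosine-FITC cleavage read as signal loss.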
# ELG1 DNA repair: qHTS screen for small molecules that inhibit ELG1-dependent DNA repair in human embryonic kidney (HEK293T) cells expressing luciferase-tagged ELG1; HEK293T ELG1-luciferase reporter, luminescence, 16 h; DNA damage induced by 5-fluorouridine; Potency, µM (top dose mostly 46.1 µM), for the others: at the highest dose activity change, negative = inhibition, most hits filed as inhibitors; actives 2.3% (n = 330,000); note: potency is the fitted concentration of half-maximal effect; nearly all actives have a fitted effect of over 55% in size
#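 Luminescence from the luciferase reporter, measured 30 min after ONE-Glo reagent at room temperature, was the read-out. Beforehand, 2,000 cells per well were exposed for 16 hr at 37 °C to 5-fluorouridine together with compound or vehicle.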
# DT40 TDP1 no CPT: qHTS for Inhibitors of human tyrosyl-DNA phosphodiesterase 1 (TDP1): qHTS in cells in absence of CPT. AID 686978, 2013. Potency, µM (top dose mostly 46.2 µM), for inactives: top-dose activity change, negative = growth inhibition, usual class: inhibitors. DT40 Tdp1-/- hTDP1 cells, no CPT, ATP luminescence, 48 h. actives 15% (n = 420,000); note: potency is the fitted concentration of half-maximal effect; nearly all actives have a fitted effect of over 55% in size
#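 No-CPT arm: Tdp1-/-;hTDP1 DT40 cells (400/well) plus compounds, incubated ≥48 hr at 37 °C. Readout CellTiter-Glo luminescence.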
# IL-1B inflam inh: qHTS for Inhibitors of Inflammasome Signaling: IL-1-beta AlphaLISA Primary Screen; THP-1 LPS/ATP IL-1B secretion, AlphaLISA, 16 h; active compounds read low; activity change, % at 57.5 µM; actives 4.7% (n = 360,000); in the data active = activity change below about -50%; inconclusive = mostly about -30% to -49%
#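 THP-1 cells pretreated 1 hr with compounds (up to 57.5 uM final), then stimulated with LPS (250 ng/mL final) plus ATP (1.25 mM final); secreted IL-1B measured by AlphaLISA after 16 hr, decreased signal indicating inhibition.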
# TDP1 cell CPT: qHTS for Inhibitors of human tyrosyl-DNA phosphodiesterase 1 (TDP1): qHTS in cells in presence of CPT | Potency, µM (highest dose often 46.2 µM), for the others: at the top dose activity change, negative = growth inhibition, usual class: inhibitors | chicken DT40 Tdp1-/-;hTDP1 cells + 20 nM CPT, ATP luminescence, 48 h | actives 12% (n = 420,000) | AID 686979, 2013; note: potency is the fitted concentration of half-maximal effect; nearly all actives have a fitted effect of over 55% in size
#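 Cell growth measured by CellTiter-Glo luminescence after a minimum 48 h, 37 C compound exposure with 20 nM CPT in Tdp1-knockout DT40 cells stably expressing hTDP1, seeded 400/well; qHTS titration format.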
# * marks the source's active call; other numbers are inactive results; ? = inconclusive; . = no result given; [ ] = another dose, or the depositor's remark. Unless noted, calls come from the whole dose curve; as a rule, active = well fitted curve in the direction sought with a large enough effect; inconclusive = small, poorly fitted or top-dose-only effect, or another doubt; inactive = no such curve, though single readings can be large; an effect the other way counts as inactive or inconclusive. % is set by controls: 0 for no effect and ±100 for the full control effect.
SMILES,Giardia killer,TDP1 block,ELG1 DNA repair,DT40 TDP1 no CPT,IL-1B inflam inh,TDP1 cell CPT
Cc1cc(C)c(NC(=O)CNC(=O)c2cc(C3CC3)nc3c2cnn3C(C)C)c(C)c1,.,.,.,18.4µM*,-20.9,?
Cc1cccc(NC(c2ccc(O)cc2)c2ccc3ccc(C)nc3c2O)n1 (centres undefined),16.5,0.5%,-3.6%,16.4µM*,-71.1*,23.1µM*
O=c1c2cc(F)ccc2sn1-c1ccccc1,-7.9,0.8%,?,2.06µM*,-2.1,1.84µM*
CSC1=NCCN1C(=O)c1ccc(Br)o1,16.8,2.0%,?,-20.1%,-9.8,6.2%
COc1ccc(Cl)cc1C(=O)Nc1ccc2oc(-c3ccc(C(C)(C)C)cc3)nc2c1,.,3.1%[12.3 µM],.,?,.,-27.5%
COc1ccc(NC(=O)C2Cc3c(-c4cccc(C(C)=O)c4)ccnc3O2)cc1 (centres undefined),.,.,.,2.91µM*,-3.4,2.31µM*
O=C(NCCc1ccc(F)cc1)C(=O)NCC1CCCN1S(=O)(=O)c1ccccc1 (centres undefined),-2.7,.,?,8.2µM*,-79.7*,10.3µM*
C[C@@H]1CN([C@@H](C)CO)C(=O)c2cc(NC(=O)Nc3cccc4ccccc34)ccc2O[C@@H](C)CCCCO[C@H]1CN(C)C(=O)c1ccccc1,.,.,.,20.6µM*,37.0,?
CN(C)CCC1c2ccc(Cl)cc2CCc2cccnc21 (centres undefined) (tested in a mixture with another compound),24.2,0.0%,?,?,-75.0*,-6.0%
O=C(NCCc1ccccn1)C1CC12CCN(C(=O)c1cccc(C(F)(F)F)c1)CC2 (centres undefined),.,.,.,-19.1%,.,-4.4%[9.04 µM]
O=C(CN1C(=O)c2ccccc2C1=O)N1CCN=C1c1ccccc1,-2.4,2.4%,6.0%,-2.5%,-2.9,13.3%
Cc1c(C(=O)O)sc2nc3n(c(=O)c12)CCC3,8.0,14.1µM*,13.6%,?,-3.1,-28.3%
C[C@@H]1CCCCO[C@H](CN(C)C(=O)Nc2cccc3ccccc23)[C@@H](C)CN([C@H](C)CO)C(=O)c2cc(NC(=O)c3ccccc3)ccc2O1,.,.,.,3.66µM*,-25.1,4.61µM*
CNC(=O)c1[nH]cnc1C(=O)N[C@@H](C)C(=O)OCc1ccccc1,21.6,0.0%,?,-21.4%,67.9,?
O=C1/C(=C/c2ccc(O)cc2)CCc2ccc([N+](=O)[O-])cc21,-6.6,2.5%,?,16.4µM*,?,?
Nc1ccc(N2CCCCC2)c2nonc12,4.3,3.0%,2.2%,16.4µM*,8.5,25.9µM*
CCOC(=O)Nc1nc2ccc(Cn3cccc3)cc2[nH]1,-7.4,.,.,0.581µM*,28.5,0.82µM*
O=C(O)CCC(=O)N1CC=C(c2ccccc2)CC1,-5.7,0.5%,?,-3.5%,21.2,-28.1%
CCCn1nc(C(=O)Nc2ccc(S(=O)(=O)Nc3nccs3)cc2)c2ccccc2c1=O,25.0,7.8%,-15.2%,-27.6%,-10.9,-18.7%
COc1ccc(N2CCN(c3nc4c(C)cccn4c(=O)c3/C=C(\C#N)C(N)=O)CC2)cc1,9.2,.,13µM*,?,16.6,?
O=C(Nc1ccc(N2CCCCC2)c(Cl)c1)c1ccc2c(c1)OCCO2,19.4,4.7%,-26.8%,20.6µM*,6.2,?
Cc1ccc2nc(NC(=O)C3CCN(c4ncnc5sc(C)c(C)c45)CC3)sc2c1,22.6,1.9%,0.0%,?,5.5,13µM*
O=C(N/N=C/c1ccc2c(c1)OCO2)c1ccc(COc2cccc3cccnc23)cc1,-4.6,2.6%,18.3µM*,25.9µM*,-18.1,?
S=c1[nH]nc(C2CCCCC2)n1/N=C/c1cccc(Cl)c1Cl,-15.8,.,-1.5%,23.1µM*,-61.3*,?
COc1cccc(NC(=O)c2oc3ccccc3c2NC(=O)C23CC4CC(CC(C4)C2)C3)c1,.,3.8%,.,-5.2%,.,-7.4%
SMILES,Giardia killer,TDP1 block,ELG1 DNA repair,DT40 TDP1 no CPT,IL-1B inflam inh,TDP1 cell CPT
C=C(C)C(=O)Nc1cccc(C2=NOC3(C2)C[C@@H](C(N)=O)N(C(=O)/C=C/C=C/C)C3)c1 (some centres undefined),8.8,35.5µM*,-2.9%,0.7%,-5.4,-8.4%
CC(=O)Nc1ccc(NC(=O)COC(=O)c2cnccn2)cc1,-21.3,8.1%,-14.2%,-1.8%,-4.7,33.5%
O=C1C=C(c2ccc3c(c2)OCCO3)C[C@@H](c2ccc(F)cc2)C1,-18.2,-0.7%,-1.9%,?,-0.9,?
COc1ccc(/C=C/c2sc3ccccc3[n+]2CCCCI)cc1OC,.,.,.,12.6µM*,.,7.94µM*
CC(C)c1nc2sc3c(N4CCCCC4)ncnc3c2c2c1CCCC2,.,3.2%,.,-3.2%,.,6.1%
CCC(=O)Nc1cc(C(=O)NCc2ccc(C)cc2)ccc1S(=O)(=O)c1ccc(C)cc1,.,0.9%,.,?,.,?
Cc1ccc(Cn2c(=N)n(CC(O)c3ccco3)c3ccccc32)cc1 (centres undefined),-3.2,7.1%,?,16.4µM*,-74.4*,-83.8%
CC(C)NC(=O)NC(=O)COC(=O)c1ccc([N+](=O)[O-])cc1Cl,7.6,5.9%,-11.6%,-16.3%,-2.8,-12.5%
CN1CCN(C2Cc3cc(F)ccc3Sc3ccc(Cl)cc32)CC1 (centres undefined),3.4,.,.,?,?,?
Cn1cc(C(=O)Nc2ccc(Cl)c(Cl)c2)cn1,2.0,.,.,?,-0.4,?
Cc1ccc2c(c1)N(C(=O)CCC(=O)NC1CCC(C)CC1)CCO2 (centres undefined),-5.6,.,4.1%,?,-12.3,?
N#C/C(=C/c1ccc(F)cc1)C(N)=S,5.2,10.0%,1.6%,-26.6%,36.6,-12.9%

# Screening results from PubChem BioAssay.
